Results filed as inconclusive are left out. Calls of active or inactive are those of the source. How the source made its calls: active means hit-call score of the fitted dose curve at least 0.9, where 1 is the maximum; inconclusive means response in the unintended direction; inactive means score below 0.9.

Chain of Steroid hormone receptor ERR1 (Homo sapiens) (P11474 whole entry, looked up): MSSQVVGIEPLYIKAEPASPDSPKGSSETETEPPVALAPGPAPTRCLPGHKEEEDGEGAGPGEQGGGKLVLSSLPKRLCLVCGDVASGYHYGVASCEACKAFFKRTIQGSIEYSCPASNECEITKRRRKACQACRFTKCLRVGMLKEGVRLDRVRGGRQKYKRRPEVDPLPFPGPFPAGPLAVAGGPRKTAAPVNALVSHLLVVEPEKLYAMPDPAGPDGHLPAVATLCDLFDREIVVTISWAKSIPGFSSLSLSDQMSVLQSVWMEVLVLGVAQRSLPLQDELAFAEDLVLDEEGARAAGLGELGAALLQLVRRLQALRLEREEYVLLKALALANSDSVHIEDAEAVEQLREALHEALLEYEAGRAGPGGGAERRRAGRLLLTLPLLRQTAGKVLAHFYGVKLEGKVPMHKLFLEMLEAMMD

In the test the target is Steroid hormone receptor ERR1 (Homo sapiens) (UniProt P11474). Put plainly: ATG_ERRa_TRANS: Attagene TRANS-FACTORIAL HepG2 Assay for human Estrogen-Related Receptor alpha (ERRa) (AID 2282971). The note with it: HepG2 Attagene TRANS reporter, ERRa transactivation. As for the experimental part:
ATG_TRANS is a cell-based, multiplexed-readout assay that uses HepG2, a human liver cell line, with measurements taken at 24 hours after chemical dosing in a 24-well plate.ATG_ERRa_TRANS is one of 30 assay component(s) measured or calculated from the ATG_TRANS assay. It is designed to make measurements of mRNA induction, a form of inducible reporter, as detected with fluorescence intensity signals by Reverse transcription polymerase chain reaction (RT-PCR) and Capillary electrophoresis technology.Data from the assay component ATG_ERRa_TRANS was analyzed into 1 assay endpoint. This assay endpoint, ATG_ERRa_TRANS, was analyzed in the positive analysis fitting direction relative to DMSO as the negative control and baseline of activity. Using a type of inducible reporter, measures of mRNA for gain-of-signal activity can be used to understand the reporter gene at the transcription factor-level as they relate to the gene ESRRA. Furthermore, this assay endpoint can be referred to as a primary readout, because this assay has produced multiple assay endpoints where this one serves a reporter gene function. To generalize the intended target to other relatable targets, this assay endpoint is annotated to the nuclear receptor intended target family, where the subfamily is steroidal.
Human liver HepG2 cells are transiently transfected with multiple reporter transcription units (MRTUs) in 6-well plates using FuGene 6 reagent (Roche; 3 ml FuGene/1 mg DNA). The MRTU constructs are regulated by a cis-regulating element (promoter). […] A major difference between the CIS and TRANS system is that in CIS activities of endogenous TFs are measured, whereas the TRANS assay evaluates changes in activities of exogenous, chimeric NR-Gal4 proteins. […] At the end of 24 hour incubation, total RNA was isolated using TriZol reagent (Invitrogen). The isolated RNA is then reverse-transcribed using oligo(dT) primer and Mo-MLV reverse transcriptase (Invitrogen) with DNAse I (Ambion) treatment for 30 min. The one-tenth of the produced cDNA was amplified by PCR using Taq DNA polymerase (Invitrogen) and two reporter sequence-specific primers. The PCR products were fluorescently labeled by primer extension with 6-arboxyfluorescein (6-FAM) 5'-labeled reporter sequence-specific primer (2 min at 95 C, 20 s at 68 C and 10 min at 72 C) and these products were digested with 5U of HpaI (New England Biolabs) for 2h at 37 C. The fragments were purified using Qiaquick PCR columns (Qiagen), analyzed on an ABI 3130xL genetic analyzer (Applied Biosystems) with peak positions identified by using a set of X-rhodamine (ROX)-labeled MapMarker1000 molecular weight standards (BioVentures). The raw capillary electrophoresis data was processed using Attagraph software (Attagene).
Take `CC(C)(O)c1ccc(CNC(=O)c2cccnc2Oc2ccc(F)cc2)cc1`: the compound was called inactive. As to `COc1ccc(C(=O)Nc2nc3ccccc3c(NCc3ccccc3)c2C#N)cc1`, the compound was classed as inactive. For `CC(=O)S[C@H](C(=O)N[C@H]1Cc2ccccc2[C@H]2CCC[C@@H](C(=O)O)N2C1=O)C(C)C`, the compound was classed as inactive.

With `CCCCC(CC)COC(=O)CCCCCCCC(=O)OCC(CC)CCCC` (stereo not given), the result was inactive. Regarding `O=C1CCCCC1`, the outcome was inactive.

`CCCC(=O)O`: the compound was classed as inactive.

Consider `CC(COCC(C)OC(=O)c1ccccc1)OC(=O)c1ccccc1` (stereo not given), for which the compound was called inactive.

As to `CCOCCOCCO`, the compound was classed as inactive. Consider `Cc1cc(SC2=C(O)C[C@@](CCc3ccc(N)cc3)(C(C)C)OC2=O)c(C(C)(C)C)cc1CO`, for which the compound was called inactive. With `CC(C)c1cccc(C(C)C)c1`, the compound was called inactive. Turning to `O=C(N[C@@H](c1ccccc1)[C@@H]1CCCCN1)c1cccc(C(F)(F)F)c1Cl`, the outcome was inactive. With `CC(=O)OC1CC(C)OC(C)O1` (stereo not given), the compound was classed as inactive.

As to `CCCC[C@H]1CN(CC2CCOCC2)C(=O)OC12CCN(C1(C)CCN(C(=O)c3c(C)ncnc3C)CC1)CC2`, the result was inactive. For `CCCCCCCCCC[N+](C)(C)[O-]`, the compound was classed as inactive.

For the compound `CC(C)NCC(O)c1ccc(O)c(O)c1` (stereo not given), the result was inactive.

(Values after PubChem BioAssay (EPA / NIEHS).)
